DT40 TDP1 no CPT = qHTS for Inhibitors of human tyrosyl-DNA phosphodiesterase 1 (TDP1): qHTS in cells in absence of CPT; DT40 Tdp1-/- hTDP1 cells, no CPT, ATP luminescence, 48 h; Potency, µM (series often up to 46.2 µM), for inactives: at the highest dose activity change, negative = growth inhibition, most hits filed as inhibitors; 420,000 tested, 15% active; AID 686978, 2013; also: potency is read from the fitted curve at half-maximal effect; % is scaled to controls: 0 for no effect and ±100 for the full control effect; nearly all actives have a fitted effect of over 55% in size
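Camptothecin absent (DMSO only). Human TDP1-complemented DT40 knockout cells, 400 cells/well, 37 °C for minimum 48 hr; ATP measured via CellTiter-Glo, 30 min dark incubation, luminescence.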
SW480 rerep = A quantitative high throughput screen for small molecules that induce DNA re-replication in SW480 colon adenocarcinoma cells | SW480 DNA re-replication, Hoechst DNA content imaging, 48 h | Potency, µM (highest dose often 46.1 µM), for inactives: at the highest dose re-replication activation, hits mostly activators | 340,000 tested, 1.8% active | AID 624297, 2012; also: potency is read from the fitted curve at half-maximal effect; % of control where 0% means no effect; nearly all actives have a fitted effect of over 55% in size
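Hoechst fluorescence of nuclei (405 nm excitation, 500-530 nm emission) measured by plate-scanning imager after 48 hr compound exposure at 37 C; re-replication scored as increased number of nuclei with elevated intensity.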
IL-1B inflam inh = qHTS for Inhibitors of Inflammasome Signaling: IL-1-beta AlphaLISA Primary Screen; THP-1 LPS/ATP IL-1B secretion, AlphaLISA, 16 h; stronger effect = lower value; activity change, % at 57.5 µM; 360,000 tested, 4.7% active; AID 743279, 2014; in the data active = activity change below about -50%; inconclusive = mostly about -30% to -49%; also: % is scaled to controls: 0 for no effect and ±100 for the full control effect
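THP-1 cells pretreated 1 hr with compounds (up to 57.5 uM final), then stimulated with LPS (250 ng/mL final) plus ATP (1.25 mM final); secreted IL-1B measured by AlphaLISA after 16 hr, decreased signal indicating inhibition.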
TDP1 cell CPT = qHTS for Inhibitors of human tyrosyl-DNA phosphodiesterase 1 (TDP1): qHTS in cells in presence of CPT; Potency, µM (series often up to 46.2 µM), for inactives: at the top dose activity change, negative = growth inhibition, most hits filed as inhibitors; chicken DT40 Tdp1-/-;hTDP1 cells + 20 nM CPT, ATP luminescence, 48 h; 420,000 tested, 12% active; also: potency is read from the fitted curve at half-maximal effect; % is scaled to controls: 0 for no effect and ±100 for the full control effect; nearly all actives have a fitted effect of over 55% in size
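Chicken DT40 Tdp1-/- cells stably complemented with human TDP1 were seeded at 400 cells/well in medium containing 20 nM camptothecin, exposed to pin-transferred compounds, and grown at 37 °C for at least 48 hr. Viability was read as ATP luminescence.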
MCF10A rereplic = A quantitative high throughput screen for small molecules that induce DNA re-replication in MCF 10a normal breast cells | MCF 10A DNA re-replication, Hoechst nuclear intensity, 48 h | 350,000 tested, 2.9% active | AID 624296, 2012 | Potency, µM (top dose mostly 46.1 µM), inactives show at the top dose activity, positive = re-replication, actives largely listed as activators; also: potency is read from the fitted curve at half-maximal effect; % of control where 0% means no effect; nearly all actives have a fitted effect of over 50% in size
Chronic BCR inh = qHTS Assay to Find Inhibitors of Chronic Active B-Cell Receptor Signaling; ABC-DLBCL IkBa-CBG/CBR reporter, luminescence ratio, 4 h; Potency, µM (highest dose often 46.1 µM), for the others: at the top dose activity change, negative = inhibition, hits mostly inhibitors; 340,000 tested, 0.05% active; active = well fitted inhibition curve with a large enough effect in the signal ratio, with a control signal flat, not every such curve was filed as active; inconclusive = small, poorly fitted or top-dose-only effect, or effect the other way, or a change in a side signal; the % refers to the signal ratio;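 also: potency is read from the fitted curve at half-maximal effect; plate controls were basal doxycycline-induced cells for no effect and cells given 10 µM MG132 for full effect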
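Concentration-response series (up to 46 uM) were applied to TMD8 dual-reporter cells for 4 h at 37C with doxycycline. Green/red ratio, after filter-overlap correction, defined %Activity; red signal alone was normalised to basal cells and zero luminescence.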
* = called active by the depositor; u = inconclusive; x = no result shown; ! = not confirmed by another sample; [ ] = dose if it differs, or a comment. Compounds with a hit are over-represented: about 19% of the library has one in this group of screens. Unless noted, calls follow the shape of the dose curve; as a rule, active = well fitted curve in the direction sought with a large enough effect; inconclusive = small, poorly fitted or top-dose-only effect, or another doubt; inactive = no such curve, though single readings can be large; an effect the other way counts as inactive or inconclusive.

SMILES	DT40 TDP1 no CPT	SW480 rerep	IL-1B inflam inh	TDP1 cell CPT	MCF10A rereplic	Chronic BCR inh
Cc1ccsc1/C=C/c1ccc2cccc(O)c2n1	23.1µM*	u	-26.0	u	u	u
Cc1nc2c(-c3ccc(F)cc3)c(C)[nH]n2c(=O)c1Cl	u	7.31µM*	1.3	u	12.5%	1.3%
CC(=O)Oc1c(I)cc(I)cc1C(=O)Nc1ccc(Cl)cc1	20.6µM*	u	-86.6*	u	7.31µM*	u
O=C(NCc1ccccc1C(F)(F)F)C1CCC(=O)N(CCCc2ccccc2)C1 (stereo unspecified)	29.1µM*	0.1%	5.2	u	9.0%	-2.2%
Cc1cccc2c(N)c3c(nc12)CCCC3 (tested in a mixture with another compound)	-24.6%	u	-21.0	-2.5%	u	-3.1%
CCOC(=O)C(=O)N=Nc1c(O)n(C)c2ccccc12	17.9%	-20.1%	3.0	-6.3%	1.7%	0.1%
CC(C)Nc1ncnc2c1cnn2-c1ccc(Cl)cc1	u	-0.9%	-58.5*	u	-9.0%	u
COc1ccc(C(CNC(=O)COc2ccc(-c3ccccc3)cc2)N2CCOCC2)cc1 (stereo unspecified)	u	0.2%	-60.6*	u	18.0%	u
Cc1nc(S/C(=C/c2ccc(OCc3ccc(C(=O)O)cc3)cc2)C(=O)O)n[nH]1	-6.0%	-1.0%	26.9	17.8%	11.3%	0.4%
Oc1ccc(-c2nc3ccccc3nc2-c2ccccc2)cc1	u	-0.4%	-64.7*	u	19.1%	u
CSc1ccccc1NC(=O)c1ccccc1	5.5%	-6.5%	-11.3	7.0%	-6.4%	7.7%
Cc1ccc2nc3c(cc2c1)c(NC(=O)c1ccco1)nn3CC(C)C	u	u	-23.7	-12.3%	12.3%	u
CC(=O)N1CCc2cc(S(=O)(=O)NCCC3=CCCCC3)ccc21	2.59µM*	0.5%	1.1	9.2µM*	0.0%	x
Clc1cccc(-c2csc(-c3nc(-c4ccc(Br)s4)cs3)n2)c1	-1.5%	x	x	-0.8%	x	x
Cc1nc2sccc2c(=O)n1N	4.0%	-50.8%	8.1	13.0%	-6.3%	3.8%
Cc1ccc(C)c(-n2nnnc2Sc2nnnn2-c2ccccc2)c1	13µM*	9.2µM*	-108.9*	u	5.8µM*	u
COc1ccc(NC(=O)CN(C)C(=O)CNC(=O)c2ccc3c(c2)OCO3)cc1	-21.8%	-37.5%	35.0	2.7%	-13.0%	0.3%
CCc1ccccc1NC(=O)C(CCSC)NS(=O)(=O)c1ccc2c(c1)oc(=O)n2C (stereo unspecified)	-10.9%	x	x	24.1%	x	x
CCn1cc2nc(SCC(=O)Nc3ccc(OC)c(Cl)c3)n(Cc3ccc(OC)cc3)c(=O)c2n1	-23.5%	x	x	-23.1%	x	x
O=C1CC(Sc2ncccn2)C(=O)N1c1ccccc1C(F)(F)F (stereo unspecified)	u	-5.2%	-80.3*	u	8.5%	u
CCOC(=O)CSc1nc2ccccc2c(=O)n1CC1COc2ccccc2O1 (stereo unspecified)	18.4µM*	-4.3%	39.4	u	15.1%	-0.4%
COc1ccccc1CNC(=O)C1CCCN(S(=O)(=O)c2cnc[nH]2)C1 (stereo unspecified)	2.5%	-2.5%	-6.5	5.5%	13.1%	-6.5%
COc1ccc(NC(=O)CN(c2ccc(C)cc2)S(=O)(=O)c2c(C)nn(C)c2C)cc1OC	-13.3%	-0.1%	0.0	-26.7%	4.4%	5.2%
COc1ccc(NC(=O)CNC(=O)Cn2c(C)cc3ccccc3c2=O)cc1OC	20.6µM*	u	2.7	13µM*	u	0.0%
CCn1cc(-c2cc(C(=O)O)c3ccccc3n2)c(C)n1	1.7%	-79.7%	20.2	3.6%	-7.8%	0.0%
SMILES	DT40 TDP1 no CPT	SW480 rerep	IL-1B inflam inh	TDP1 cell CPT	MCF10A rereplic	Chronic BCR inh
Cc1ccc(/C=C(\C#N)C(=O)Nc2cccc(Br)c2)o1	-11.1%	x	x	0.0%	x	x
CCOc1cc(/C=C2\SC(=S)N(NS(=O)(=O)c3ccc(C)cc3)C2=O)ccc1O	-3.4%	15.9%	-5.4	-14.1%	7.2%	x
O=C(NCCc1cccnc1)c1cc(COc2ccc(F)cc2F)on1	23.1µM*	-0.2%	-2.8	u	-7.2%	-13.1%
O=C(N/N=C/c1ccc(Cl)cc1)c1cc2c(s1)-c1ccccc1CC2	5.17µM*	u	14.8	3.66µM*	u	-11.4%
O=C(CN1C(=O)/C(=C/c2ccc(C(F)(F)F)cc2)Sc2ccccc21)NCCCN1CCOCC1	u	u	u	25.9µM*	20.6µM*	-0.5%
O=C(Nc1ccon1)C1CCN(S(=O)(=O)c2cccs2)CC1	23.1µM*	u	-6.7	u	1.9%	6.7%
CC(C)(C)OC(=O)[C@H](Cc1ccccc1)NC(=O)c1[nH]cnc1C(=O)Nc1ccc(Cl)cc1	u	u	-59.2*	u	u	2.2%
COc1cccc(CNC(=O)[C@@H]2CCCN2C(=O)OC(C)(C)C)c1	-12.7%	x	-1.8	-21.3%	x	x
CCn1cc2nc(SCc3ccccc3Cl)n(Cc3ccc(OC)cc3)c(=O)c2n1	14.6µM*	x	x	25.9µM*	x	x
O=C(O)c1ccc(S(=O)(=O)NC2CCCc3ccccc32)cc1 (stereo unspecified)	-8.4%	-4.6%	4.8	-15.9%	1.2%	11.8%
COC(CNC(=O)CCc1c(C)nc2c(c(C)nn2-c2ccc(C)cc2)c1C)OC	u	6.9%	-17.8	u	-7.4%	u
CC1(C)CC2CC(C)(CN2C(=O)COC(=O)c2ccccc2C(F)(F)F)C1 (stereo unspecified)	u	-1.1%	15.6	u	-9.4%	0.2%
CCOC(=O)C1(CC)NC(c2ccc(OC)c(OC)c2)C2C(=O)N(c3cccc(C(C)=O)c3)C(=O)C21 (stereo unspecified)	1.6%	-20.1%	9.3	10.5%	15.1%	-0.2%
Cc1cc(Br)ccc1NC(=O)COC(=O)c1ccccc1OCC(N)=O	-15.0%	x	x	-4.2%	x	x

From PubChem BioAssay
